In PubChem BioAssay (NCATS):
Results filed as inconclusive are left out. Where a call stands in place of a potency, no number is given. Active and inactive are the calls of the source. The call rests on the fitted dose curve; in most records, active means well fitted activation curve with a large enough effect; inconclusive means small, poorly fitted or top-dose-only effect; inactive means flat fitted curve, though single readings scatter.

test: Primary redox qHTS assay for identification of artifact compounds. (AID 1845223); details: Amplex Red/HRP redox cycling with DTT, fluorescence; series mostly up to 53.8 µM
Summary of the method: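 Amplex Red (25 uM) and HRP (250 mU/mL) in HBSS, with compounds for 15 min, then 250 uM DTT for 30 min, room temperature, dark. Fluorescence 525/598 nm read; normalized to DMSO and 10 uM DA3003; Hill fit.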

Row | SMILES | redox activity (% of DA3003) | Potency
1 | C[C@@H]1O[C@@H](O[C@H]2[C@H](O[C@H]3[C@H](O[C@H]4CC[C@@]5(CO)C(CC[C@]6(C)C5CC=C5C7CC(C)(C)C[C@@H](O)[C@]7(C)CC[C@]56C)C4(C)C)O[C@H](C(=O)O)[C@@H](O)[C@@H]3O)OC[C@@H](O)[C@@H]2O)[C@H](O)[C@H](O)[C@H]1O (stereo not given in full) | 0.809% [at 11.5 µM] (inactive) | –
2 | COc1cccc(-c2ccc([C@@H](Oc3cc(-c4ccc(C[C@H](N)C(=O)O)cc4)nc(N)n3)C(F)(F)F)cc2)c1 | – | inactive
3 | CC(C)NC[C@H](O)COc1ccc(CCOCC2CC2)cc1 | – | inactive
4 | Nc1ncnc2c1ncn2[C@H]1CCCO1 | – | inactive
5 | C=C1[C@@H]2[C@H]3OC(=O)C(=C)[C@@H]3CC[C@@](C)(O)[C@@H]2C[C@@H]1O[C@@H]1O[C@H](CO)[C@@H](O)[C@H](O)[C@H]1O | – | inactive
6 | O=C(NCc1ccc(OC(F)(F)F)cc1)C1c2ccccc2C(=O)N1C1CCOCC1 (stereo not given) | – | inactive
7 | COc1cc2c(cc1O)C1(Cc3ccc4c(c3C1=O)OCO4)N(C)CC2 (stereo not given) | – | inactive
8 | CC(C)=CCCC1(C)Oc2cc3c(c4c2C2C(O4)C(C)(O)CCC21)CN(C(CCC(=O)O)C(=O)O)C3=O (stereo not given) | – | inactive
9 | O=C(O[C@@H]1O[C@H](CO)[C@@H](O)[C@H](O)[C@H]1O)c1c(O)cc(O)cc1/C=C/c1ccccc1 | – | inactive
10 | C[C@@H](OC(=O)/C=C/c1ccc(O)cc1)C1=C[C@]2(C=C[C@@H]3C(C(=O)O)=CO[C@@H](O[C@@H]4O[C@H](CO[C@@H]5O[C@H](CO)[C@@H](O)[C@H](O)[C@H]5O)[C@@H](O)[C@H](O)[C@H]4O)[C@@H]32)OC1=O | – | inactive
11 | CC(=O)O[C@@H]1C[C@@]23C[C@@]24CC[C@H](OC2OC[C@@H](O)[C@H](O)[C@H]2O)C(C)(C)[C@@H]4CC[C@H]3[C@]2(C)CC3OC4(C[C@@H](C)C3[C@@]12C)OCC1(C)OC14 (stereo not given in full) | – | inactive
12 | OC[C@H]1O[C@@H](Oc2cc(O)cc(-c3cc4ccc(O)cc4o3)c2)[C@H](O)[C@@H](O)[C@@H]1O | – | inactive
13 | COCCCNCC1COc2ccccc2O1 (stereo not given) | – | inactive
14 | O=C(CCCCc1ccc2ccccc2c1)C(F)(F)F | – | inactive
15 | C=C1CCC2C(C)(C)CC(=O)CC2(C)C1CCC(C)CCOC(C)=O (stereo not given) | – | inactive
16 | COc1cc(/C=C/C(=O)OC[C@H]2O[C@H](O[C@]3(CO)O[C@H](CO)[C@@H](O)[C@@H]3O)[C@H](O)[C@@H](O)[C@@H]2O)cc(OC)c1O | – | inactive
17 | NS(=O)(=O)NCCNc1nonc1C(=Nc1ccc(F)c(Br)c1)NO | – | inactive
18 | CC(=O)OCCC(C)CCC1C(C)(O)CCC2C(C)(C)CCCC21C (stereo not given) | – | inactive
19 | O=c1ccn(C2OC(CO)C(O)C2O)c(=O)[nH]1 (stereo not given) | – | inactive
20 | Nc1c(Br)cc(Br)cc1CNC1CCC(O)CC1 (stereo not given) | – | inactive

Row | SMILES | redox activity (% of DA3003) | Potency
21 | CC(C#N)C(C)O[C@@H]1O[C@H](CO)[C@@H](O)[C@H](O)[C@H]1O (stereo not given in full) | – | inactive
22 | O=C(/C=C/c1ccccc1)OCC1=CC[C@@H]2C(C(=O)O)=CO[C@@H](O[C@@H]3O[C@H](CO)[C@@H](O)[C@H](O)[C@H]3O)[C@H]12 | – | inactive
23 | O=C(c1ccc(C#Cc2cccc(F)c2)cn1)N1CC2CC2C1 (stereo not given) | – | inactive
24 | CC1OC(OC2C(CO)OC(OCC3OC(OC(=O)C45CCC(C)(C)CC4C4=CCC6C7(C)CCC(OC8OC(C(=O)O)C(O)C(OC9OC(CO)C(O)C(O)C9O)C8O)C(C)(C)C7CCC6(C)C4(C)CC5)C(O)C(O)C3O)C(O)C2O)C(O)C(O)C1O (stereo not given) | 7.33% [at 11.5 µM] (inactive) | –
25 | CC1=CCC2C(C)(CO)CCCC2(C)C1CC12OC1C(O)C(CO)=CC2O (stereo not given) | – | inactive
26 | O=C(/C=C/c1ccc(O)cc1)O[C@H]1[C@@H]2C=CO[C@@H](O[C@@H]3O[C@H](CO)[C@@H](O)[C@H](O)[C@H]3O)[C@@H]2[C@@]2(CO)O[C@@H]12 | – | inactive
27 | C[C@@H]1CCC2C(C)(C)[C@H](O)CC[C@]2(C)[C@@]12Cc1c(O)cc3c(c1O2)CN(CCO)C3=O (stereo not given in full) | – | inactive
28 | COc1c(C)c(OCC=C(C)C)cc2c1C(=O)NC2=O | – | inactive
29 | CC(=O)OCC1=C[C@H](O)[C@@H]2C(C(=O)O)=CO[C@@H](O[C@@H]3O[C@H](CO)[C@@H](O)[C@H](O)[C@H]3O)[C@H]12 | – | inactive
30 | CC(=O)c1c(C)cc(O[C@@H]2O[C@H](CO)[C@@H](O)[C@H](O)[C@H]2O)cc1O | – | inactive
31 | CC1(C)O[C@]23C[C@H]1C[C@H](OC(=O)c1ccoc1)[C@]2(C)[C@@H](OC(=O)c1ccoc1)CCC3(C)O (stereo not given in full) | – | inactive
32 | COc1cc(C(O)C(CO)Oc2ccc(CCCO[C@@H]3O[C@@H](C)[C@H](O)[C@@H](O)[C@H]3O)cc2OC)ccc1O (stereo not given in full) | – | inactive
33 | C[C@@H]1C[C@H](O)/C=C/[C@H](O)[C@@H](O)CC(=O)O1 | – | inactive
34 | Cc1coc2c1CC1OC1(C)CCC1OC1(C)C2 (stereo not given) | – | inactive
35 | CC(NC(=O)CC(=O)O)c1nc2ccccc2c(=O)[nH]1 (stereo not given) | – | inactive
36 | COC(=O)[C@]12C(=O)C(C)=C(O)[C@@]1(C)C(C)=CC1[C@@]34CC[C@@H](OC(C)=O)C(C)(C)C3[C@H](C[C@]12C)OC4=O (stereo not given in full) | – | inactive
37 | CC(=O)OC1C(O)CC(O[C@@H]2O[C@H](CO)[C@@H](O)[C@H](O)[C@H]2O)C2CCC3C(=O)OC(c4ccoc4)CC3(C)C21 (stereo not given in full) | – | inactive
38 | CC1CC(O)CC(C)(C)C1(O)CCO (stereo not given) | – | inactive
39 | CN1CCC(c2c[nH]c3ccc(NC(=O)c4ccc(F)cc4)cc23)CC1 | – | inactive
40 | C#Cc1cnc2[nH]c(=O)n(C(CC)CC)c2n1 | – | inactive
